According to PMC5700166:

Legend:
Assay in all cases: protein-binding microarray (PBM); PBM: ~300 nM protein, 6 mM HEPES pH 7.8, 80 mM KCl, 0.5 mM EDTA, 0.5 mM EGTA, 6% glycerol, 35 ng/ul poly-dIdC, 1% milk, 1 h, room temperature; Ap Aiptasia and Nv Nematostella (sea anemones) / Co Capsaspora / Aq Amphimedon (sponge) / Dm Drosophila / Hu human; RHD is the Rel homology domain; high values mean tight binding
Settings in all cases: dsDNA, one strand shown
GST-Ap-NF-kB RHD = molecular target: T1, GST-Ap-NF-kB RHD (Exaiptasia pallida (Aiptasia), UniProt A0A913YAJ5 2-422)
T1 sequence: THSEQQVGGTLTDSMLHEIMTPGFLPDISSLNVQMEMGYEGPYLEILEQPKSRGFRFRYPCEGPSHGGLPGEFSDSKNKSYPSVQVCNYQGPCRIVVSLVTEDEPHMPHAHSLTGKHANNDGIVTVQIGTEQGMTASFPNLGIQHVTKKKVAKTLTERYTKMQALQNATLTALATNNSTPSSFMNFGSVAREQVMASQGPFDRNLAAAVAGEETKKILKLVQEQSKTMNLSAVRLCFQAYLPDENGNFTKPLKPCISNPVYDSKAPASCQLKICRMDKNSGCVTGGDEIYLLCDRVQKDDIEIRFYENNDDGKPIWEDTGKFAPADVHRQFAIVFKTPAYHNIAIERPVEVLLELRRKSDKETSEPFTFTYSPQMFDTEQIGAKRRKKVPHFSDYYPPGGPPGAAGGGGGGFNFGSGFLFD

[1] = molecular target: T2, GST-Nv-NF-kB (Ser allele) (Nematostella vectensis, UniProt A7UNT2 2-411)
T2 sequence: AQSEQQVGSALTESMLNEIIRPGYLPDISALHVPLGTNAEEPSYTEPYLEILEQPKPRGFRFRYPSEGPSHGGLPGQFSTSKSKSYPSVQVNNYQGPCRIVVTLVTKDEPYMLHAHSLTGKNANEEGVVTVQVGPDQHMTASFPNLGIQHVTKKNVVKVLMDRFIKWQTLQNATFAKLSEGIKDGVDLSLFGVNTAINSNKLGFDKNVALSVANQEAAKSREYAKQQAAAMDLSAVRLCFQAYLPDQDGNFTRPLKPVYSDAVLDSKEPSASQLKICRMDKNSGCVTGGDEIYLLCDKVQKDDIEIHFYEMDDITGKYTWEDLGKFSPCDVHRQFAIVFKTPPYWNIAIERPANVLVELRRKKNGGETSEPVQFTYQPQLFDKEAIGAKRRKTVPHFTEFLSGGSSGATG

GST-Co-NF-kB = molecular target: T3, GST-Co-NF-kB (Capsaspora owczarzaki, UniProt F1ARL5 200-546)
T3 sequence: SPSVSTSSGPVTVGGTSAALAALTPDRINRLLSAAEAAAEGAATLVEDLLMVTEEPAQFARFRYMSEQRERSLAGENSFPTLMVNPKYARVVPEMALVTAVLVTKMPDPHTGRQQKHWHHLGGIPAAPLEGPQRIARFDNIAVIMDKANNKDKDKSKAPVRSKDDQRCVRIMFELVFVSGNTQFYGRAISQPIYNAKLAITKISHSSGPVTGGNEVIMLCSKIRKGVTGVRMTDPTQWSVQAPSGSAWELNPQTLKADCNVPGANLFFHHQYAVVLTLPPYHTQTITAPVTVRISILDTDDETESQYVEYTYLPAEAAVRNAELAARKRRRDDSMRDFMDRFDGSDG

GST-Dm-Relish = molecular target: T4, GST-Dm-Relish (Drosophila melanogaster, UniProt Q94527 99-473)
T4 sequence: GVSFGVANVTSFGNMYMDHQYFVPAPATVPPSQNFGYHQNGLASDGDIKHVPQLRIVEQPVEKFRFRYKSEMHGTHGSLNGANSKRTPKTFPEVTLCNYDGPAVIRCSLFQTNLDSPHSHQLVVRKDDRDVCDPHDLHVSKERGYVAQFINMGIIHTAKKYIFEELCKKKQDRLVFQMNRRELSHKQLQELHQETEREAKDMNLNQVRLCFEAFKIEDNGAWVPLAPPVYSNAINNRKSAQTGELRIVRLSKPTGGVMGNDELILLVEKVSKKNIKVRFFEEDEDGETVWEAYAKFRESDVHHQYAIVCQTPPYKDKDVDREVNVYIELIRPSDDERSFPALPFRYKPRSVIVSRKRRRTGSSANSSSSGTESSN

GST-Aq-NF-kB = molecular target: T5, GST-Aq-NF-kB (Amphimedon queenslandica, UniProt A9Y5G7 2-389)
T5 sequence: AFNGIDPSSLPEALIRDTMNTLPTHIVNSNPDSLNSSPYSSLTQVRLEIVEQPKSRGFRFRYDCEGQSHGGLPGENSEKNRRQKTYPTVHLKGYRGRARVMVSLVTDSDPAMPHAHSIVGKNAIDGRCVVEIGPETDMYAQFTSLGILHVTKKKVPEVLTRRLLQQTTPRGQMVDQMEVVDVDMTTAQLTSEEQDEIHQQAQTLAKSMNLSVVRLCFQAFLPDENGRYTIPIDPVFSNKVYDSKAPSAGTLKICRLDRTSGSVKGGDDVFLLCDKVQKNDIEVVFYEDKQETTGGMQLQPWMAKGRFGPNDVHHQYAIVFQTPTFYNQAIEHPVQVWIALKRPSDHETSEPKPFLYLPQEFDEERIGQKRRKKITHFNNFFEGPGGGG

Row | Sequence | binding signal (GST-Ap-NF-kB RHD) [z-score] | binding signal [1] [z-score] | binding signal (GST-Co-NF-kB) [z-score] | binding signal (GST-Dm-Relish) [z-score] | binding signal (GST-Aq-NF-kB) [z-score]
1 | CCGATTAACATCAAGCCCCCCCTTGATGTTAATCGGGTCTTGATTCGCTTGACGCTGCTG | 4.63 | 4.35 | 3.04 | 4.77 | 4.92
2 | CCGATTAACATCACCGGAATTCCTGATGTTAATCGGGTCTTGATTCGCTTGACGCTGCTG | 1.13 |  | 1.36 | 3.45 | 2.36
3 | CCGATTAACATCAATTCCCCCCCTGATGTTAATCGGGTCTTGATTCGCTTGACGCTGCTG | 8.18 | 7.32 | 8.87 | 6.09 | 6.45
4 | CCGATTAACATCACGGACACCCCTGATGTTAATCGGGTCTTGATTCGCTTGACGCTGCTG | 1.65 |  | 1.34 | 1.95 | 2.16
5 | CCGATTAACATCAATCCCCCCCCTGATGTTAATCGGGTCTTGATTCGCTTGACGCTGCTG | 7.49 |  | 7.2 | 6.09 | 5.2
6 | CCGATTAACATCACGGTACGGGGTGATGTTAATCGGGTCTTGATTCGCTTGACGCTGCTG | 2.02 |  | 2.2 | 1.48 | 1.51
7 | CCGATTAACATCAGGCAACCCCATGATGTTAATCGGGTCTTGATTCGCTTGACGCTGCTG | 1.67 |  | 1.23 | 2.62 | 1.4
8 | CCGATTAACATCACCCTTGGGAATGATGTTAATCGGGTCTTGATTCGCTTGACGCTGCTG | 1.03 |  | 2.46 |  | 2.01
9 | CCGATTAACATCAGGGGGGGGGATGATGTTAATCGGGTCTTGATTCGCTTGACGCTGCTG | 6.37 |  | 7.03 | 5.78 | 5.02
10 | CCGATTAACATCACGGGCACCCCTGATGTTAATCGGGTCTTGATTCGCTTGACGCTGCTG | 1.72 |  | 1.34 | 2.01 | 2.04
11 | CCGATTAACATCAGGGGGGGGAATGATGTTAATCGGGTCTTGATTCGCTTGACGCTGCTG | 7.86 |  | 8.84 | 5.27 | 5.65
12 | CCGATTAACATCACGGGGGGGGCTGATGTTAATCGGGTCTTGATTCGCTTGACGCTGCTG | 4.19 |  | 5.11 | 4.98 | 4.34
13 | CCGATTAACATCAATACCCCCCCTGATGTTAATCGGGTCTTGATTCGCTTGACGCTGCTG | 6.7 |  | 6.7 | 5.66 | 4.66
14 | CCGATTAACATCAGGGGGGGATATGATGTTAATCGGGTCTTGATTCGCTTGACGCTGCTG | 6.21 | 5.63 | 5.9 | 4.91 | 5.29
15 | CCGATTAACATCAGTACTTCCCATGATGTTAATCGGGTCTTGATTCGCTTGACGCTGCTG | 1.53 |  | 1.42 | 9.09 | 2.53
16 | CCGATTAACATCACTCCCCCCCATGATGTTAATCGGGTCTTGATTCGCTTGACGCTGCTG | 5.11 | 3.12 | 6.71 | 3.23 | 4.01
17 | CCGATTAACATCAACCCCCCCCGTGATGTTAATCGGGTCTTGATTCGCTTGACGCTGCTG | 5.8 | 2.64 | 6.25 | 6.51 | 4.08
18 | CCGATTAACATCATCCGCGGGAGTGATGTTAATCGGGTCTTGATTCGCTTGACGCTGCTG | 1.05 |  | 1.38 |  | 1.92
19 | CCGATTAACATCAGGGGGGGAACTGATGTTAATCGGGTCTTGATTCGCTTGACGCTGCTG | 6.55 |  | 8.33 | 5.17 | 4.84
20 | CCGATTAACATCATAAGGGGTGTTGATGTTAATCGGGTCTTGATTCGCTTGACGCTGCTG | 2.3 |  | 1.09 |  | 1.91
21 | CCGATTAACATCAGGACACCCCATGATGTTAATCGGGTCTTGATTCGCTTGACGCTGCTG | 1.22 |  | 1.49 | 1.93 | 1.61
22 | CCGATTAACATCAGGGCTTCCCATGATGTTAATCGGGTCTTGATTCGCTTGACGCTGCTG | 1.44 |  | 1.01 | 8.36 | 3.5
23 | CCGATTAACATCAGGTAACCCCATGATGTTAATCGGGTCTTGATTCGCTTGACGCTGCTG | 3.05 |  | 2.06 | 6.29 | 2.29
24 | CCGATTAACATCACACCCCAACATGATGTTAATCGGGTCTTGATTCGCTTGACGCTGCTG | 1.38 |  | 2.16 |  | 1.02
25 | CCGATTAACATCAAGGGGGGAAATGATGTTAATCGGGTCTTGATTCGCTTGACGCTGCTG | 6.16 | 8.51 | 7.79 | 4.47 | 5.8
26 | CCGATTAACATCAAGGGGGGGATTGATGTTAATCGGGTCTTGATTCGCTTGACGCTGCTG | 7.19 |  | 4.35 | 5.64 | 5.59
